High-throughput results from PubChem BioAssay.
DT40 TDP1 CPT – growth inhibition of DT40 Tdp1-/-;hTDP1 cells with camptothecin (screen for TDP1 inhibitors); hit rate 12% among 420,000; AID 686979; Potency, µM (doses to about 46.2 µM), inactives show at the top dose activity change, negative = growth inhibition, actives largely listed as inhibitors; chicken DT40 Tdp1-/-;hTDP1 cells + 20 nM CPT, ATP luminescence, 48 h; note: potency is the fitted concentration of half-maximal effect; nearly all actives have a fitted effect of over 55% in size
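Chicken DT40 Tdp1-/- cells stably complemented with human TDP1 were seeded at 400 cells/well in medium containing 20 nM camptothecin, exposed to pin-transferred compounds, and grown at 37 °C for at least 48 hr. Viability was read as ATP luminescence.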
HT1080 IDH1KD tx – toxicity to HT-1080 IDH1 knockdown cells (counter line); HT-1080 IDH1 knockdown viability, ATP luminescence, 48 h; Potency, µM (titrated, usually from 46.1 µM), for inactives: top-dose activity, negative = toxicity, hits mostly cytotoxic; hit rate 2% among 360,000;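 note: potency is the fitted concentration of half-maximal effect; 0% = DMSO wells and -100% = cell-free medium wells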
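Assay cells: HT-1080 with IDH1 knockdown, 750 per well, RPMI/5% FBS. Exposure: 48 h at 37 °C following 2 h pre-incubation. Read: CellTiter-Glo luminescence; fitted concentration-response, curve class assigned.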
HT1080-NT tox – kills 2HG-producing HT-1080-NT fibrosarcoma cells. HT-1080-NT fibrosarcoma viability, CellTiter-Glo ATP luminescence, 48 h. Potency, µM (highest dose often 46.1 µM), without a hit: top-dose activity, negative = less viability, actives largely listed as cytotoxic. hit rate 1.6% among 360,000. AID 686970;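 note: NT is the 2HG producing partner of a matched IDH1 knockdown line; potency is the fitted concentration of half-maximal effect; 0% = DMSO-treated cells and -100% = media-only wells without cells; nearly all actives have a fitted effect of over 55% in size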
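Luminescent CellTiter-Glo readout after 48 hours of compound exposure at 37 degrees C defined viability of HT-1080-NT cells. Activity was normalized to DMSO wells and cell-free media wells; concentration-response curves were fitted and assigned curve classes.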
IL1B secr inh – blocks inflammasome-driven IL-1 beta release; THP-1 LPS/ATP IL-1B secretion, AlphaLISA, 16 h; stronger effect = lower value; activity change, % at 57.5 µM; hit rate 4.7% among 360,000; AID 743279; in the data active = activity change below about -50%; inconclusive = mostly about -30% to -49%
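Secreted IL-1B measured by AlphaLISA bead assay after 16 h compound exposure of THP-1 cells; compounds (final up to 57.5 uM) added 1 h before LPS (250 ng/mL) and ATP (1.25 mM) stimulation; lower signal means less secretion.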
TDP1 cell noCPT – qHTS for Inhibitors of human tyrosyl-DNA phosphodiesterase 1 (TDP1): qHTS in cells in absence of CPT | DT40 Tdp1-/- hTDP1 cells, no CPT, ATP luminescence, 48 h | Potency, µM (series often up to 46.2 µM), inactives show top-dose activity change, negative = growth inhibition, actives largely listed as inhibitors | hit rate 15% among 420,000; note: potency is the fitted concentration of half-maximal effect; nearly all actives have a fitted effect of over 55% in size
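Cells were dispensed at 400 per well, compounds added by pin tool, plates incubated ≥48 hr at 37 °C, then CellTiter-Glo added for 30 min at room temperature before luminescence reading. Line: DT40 Tdp1-/- complemented with hTDP1; camptothecin omitted.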
Numbers without * were called inactive; [ ] = remark or other dose. Sampled rows, rich in hits. Any-hit rate of the full collection: about 19%. Unless noted, calls come from the whole dose curve; as a rule, active = well fitted curve in the direction sought with a large enough effect; inconclusive = small, poorly fitted or top-dose-only effect, or another doubt; inactive = no such curve, though single readings can be large; an effect the other way counts as inactive or inconclusive. Unless noted, % is set by controls: 0 for no effect and ±100 for the full control effect.

What do the screens show for `CC1CCCC(NC(=O)C2CC(=O)N(Cc3ccccc3)C2)C1C` (centres undefined)?
DT40 TDP1 CPT: -3.8%; HT1080 IDH1KD tx: 10.8%; HT1080-NT tox: 19.4%; IL1B secr inh: 26.3; TDP1 cell noCPT: 25.2%

How did O=C(COC(=O)CC1CCCCC1)Nc1c(Cl)cccc1Cl do in these assays?
DT40 TDP1 CPT: 13.1%; HT1080 IDH1KD tx: 19.8%; HT1080-NT tox: 7.2%; IL1B secr inh: 66.3; TDP1 cell noCPT: 19.5%

Results for CC(=O)Nc1ccc(S(=O)(=O)NNC(=O)COc2cc(C)ccc2C(C)C)cc1 ?
DT40 TDP1 CPT: -28.9%; HT1080 IDH1KD tx: -1.2%; HT1080-NT tox: 5.1%; IL1B secr inh: 2.3; TDP1 cell noCPT: -12.4%

How did COc1cccc(-c2nc(CS(=O)(=O)CC(=O)NCCCN3CCOCC3)c(C)o2)c1 do in these assays?
DT40 TDP1 CPT: -4.1%; HT1080 IDH1KD tx: 16.5%; HT1080-NT tox: 0.2%; IL1B secr inh: -77.1*; TDP1 cell noCPT: 14.4%

Results for OC[C@H]1O[C@@H](n2cnc3cncnc32)[C@H](O)[C@@H]1O ?
DT40 TDP1 CPT: 0.259µM*; TDP1 cell noCPT: 0.461µM*

How did CCc1nc2c(OCCn3cccc3)cccn2c1N(C)C(=O)c1ccc(C)cc1 do in these assays?
DT40 TDP1 CPT: inconclusive; HT1080 IDH1KD tx: 6.5%; HT1080-NT tox: 15.2%; IL1B secr inh: 7.0; TDP1 cell noCPT: -25.6%

Results for CCOC(=O)c1cnc2c(ccc3ccccc32)c1N ?
DT40 TDP1 CPT: -14.1%; HT1080 IDH1KD tx: 16.7%; HT1080-NT tox: 17.1%; IL1B secr inh: 11.1; TDP1 cell noCPT: inconclusive

How did NC(N)=N/N=C/c1ccc(OCc2ccccc2)c(OCc2ccccc2)c1 do in these assays?
DT40 TDP1 CPT: inconclusive; HT1080 IDH1KD tx: 18.4µM*; HT1080-NT tox: 23.1µM*; IL1B secr inh: -96.2*; TDP1 cell noCPT: 18.4µM*

Results for CC(=O)N1CCN(c2ccc(NC(=O)c3ccc([N+](=O)[O-])o3)cc2Cl)CC1 ?
DT40 TDP1 CPT: 0.411µM*; HT1080 IDH1KD tx: 6.51µM*; HT1080-NT tox: 3.26µM*; IL1B secr inh: -101.9*; TDP1 cell noCPT: 0.92µM*

Results for COc1ccc(OC)c(C(=O)c2ccc(C(=O)Nc3ccc(NC(C)=O)cc3)cc2)c1 ?
DT40 TDP1 CPT: -3.5%; HT1080 IDH1KD tx: inconclusive; HT1080-NT tox: inconclusive; IL1B secr inh: -8.2; TDP1 cell noCPT: -5.8%

What do the screens show for `CCOc1ccc(-c2cc(NC(=O)c3ccccc3)c(C(=O)OC)s2)cc1`?
DT40 TDP1 CPT: inconclusive; TDP1 cell noCPT: 11.6µM*

What do the screens show for `COc1ccccc1C(=O)C1CCCN(C(=O)c2cccc(-n3cccn3)c2)C1` (centres undefined)?
DT40 TDP1 CPT: inconclusive; HT1080 IDH1KD tx: 6.9%; HT1080-NT tox: 20.7%; IL1B secr inh: -28.1; TDP1 cell noCPT: inconclusive

What do the screens show for `O=S(=O)(c1ccc(F)cc1)N1CCC(Oc2ccc(-n3cnnn3)cc2)CC1`?
DT40 TDP1 CPT: -1.7%; TDP1 cell noCPT: -4.9%

How did NC(=O)c1nsc(C(=O)N(c2cccc(O)c2)C(C(=O)NC2CCCC2)c2ccc(Cl)cc2)c1N (centres undefined) do in these assays?
DT40 TDP1 CPT: 4.3%; HT1080 IDH1KD tx: -3.8%; HT1080-NT tox: -10.3%; IL1B secr inh: -0.6; TDP1 cell noCPT: inconclusive

What do the screens show for `COc1ccccc1N(CC(=O)NCCSCc1ccco1)S(=O)(=O)c1ccccc1`?
DT40 TDP1 CPT: 18.4µM*; HT1080 IDH1KD tx: 1.3%; HT1080-NT tox: 20.7%; IL1B secr inh: 0.4; TDP1 cell noCPT: 16.4µM*

How did COc1ccc(C)cc1Nc1n[n+](-c2ccccc2)c(-c2ccc(C(=O)O)cc2)s1 do in these assays?
DT40 TDP1 CPT: -7.5%; HT1080 IDH1KD tx: -0.8%; HT1080-NT tox: 6.6%; IL1B secr inh: 38.7; TDP1 cell noCPT: -8.6%

What do the screens show for `CC(C)(C)OC(=O)N[C@@H](C(=O)OC(C)(C)C)c1ccc2ccccc2c1`?
DT40 TDP1 CPT: inconclusive; HT1080 IDH1KD tx: 5.7%; HT1080-NT tox: 7.5%; IL1B secr inh: 14.7; TDP1 cell noCPT: 23.1µM*

How did CCC(C)C(NC(=O)c1ccc(Cl)cc1Cl)C(=O)O (centres undefined) do in these assays?
DT40 TDP1 CPT: 6.6%; HT1080 IDH1KD tx: -2.8%; HT1080-NT tox: 22.7%; IL1B secr inh: 17.6; TDP1 cell noCPT: 9.9%

Results for Cc1ccc(S(=O)(=O)N2CCC(C(=O)NCCC3=CCCCC3)CC2)c(C)c1 ?
DT40 TDP1 CPT: inconclusive; HT1080 IDH1KD tx: 5.4%; HT1080-NT tox: 7.7%; IL1B secr inh: -17.9; TDP1 cell noCPT: inconclusive

What do the screens show for `COCCNc1oc(-c2ccc(COc3ccc(OC)cc3)o2)nc1C#N`?
DT40 TDP1 CPT: -26.0%; TDP1 cell noCPT: inconclusive

What do the screens show for `COc1ccccc1C1C(C#N)=C(N)N(N(C)C)C2=C1C(=O)CC(C)(C)C2` (centres undefined)?
DT40 TDP1 CPT: -13.1%; HT1080 IDH1KD tx: -3.1%; HT1080-NT tox: 3.6%; IL1B secr inh: -15.3; TDP1 cell noCPT: 18.7%

How did COC(=O)c1ccc2nc(-c3cccc(Cl)c3)c(Cc3ccccc3)n2c1 do in these assays?
DT40 TDP1 CPT: 20.6µM*; HT1080 IDH1KD tx: -14.7%; HT1080-NT tox: 5.1%; IL1B secr inh: 29.0; TDP1 cell noCPT: 10.3µM*

What do the screens show for `CC(=O)Nc1cccc(-c2ccnc3c2CC(C)(C(=O)Nc2ccccc2)O3)c1` (centres undefined)?
DT40 TDP1 CPT: -29.6%; HT1080 IDH1KD tx: 0.0%; HT1080-NT tox: -14.2%; IL1B secr inh: -21.6; TDP1 cell noCPT: inconclusive

What do the screens show for `Cc1oc2c(O)c(O)ccc2c(=O)c1-c1ccccc1`?
DT40 TDP1 CPT: -0.1%; HT1080 IDH1KD tx: -20.3%; HT1080-NT tox: -5.5%; IL1B secr inh: 86.3; TDP1 cell noCPT: inconclusive

How did CCc1nnc(NC(=O)CSc2nccn2Cc2ccccc2)s1 do in these assays?
DT40 TDP1 CPT: inconclusive; TDP1 cell noCPT: 20.6µM*

How did Cc1ccc(N2C(=O)[C@@H]3C(c4cccnc4)=NO[C@@H]3C2=O)cc1 do in these assays?
DT40 TDP1 CPT: inconclusive; HT1080 IDH1KD tx: 11.3%; HT1080-NT tox: 11.1%; IL1B secr inh: 0.0; TDP1 cell noCPT: inconclusive

Results for O=C(CCCN1C(=O)/C(=C\c2ccccc2)SC1=S)N1CCOCC1 ?
DT40 TDP1 CPT: 23.1µM*; HT1080 IDH1KD tx: inconclusive; HT1080-NT tox: 6.3%; IL1B secr inh: -83.9*; TDP1 cell noCPT: inconclusive
